Over roughly 1,300 sequences, “log fluorescence intensity” has its median near 8.9; the highest 2% begin near 13. Many of the other results were omitted from the sample, so the highest values are more common in it than they were.

43 sequences from article PMC6602471 can be followed below.

In this assay the target is T1, ELK1 (Homo sapiens, UniProt P19419 1-428).
T1 sequence: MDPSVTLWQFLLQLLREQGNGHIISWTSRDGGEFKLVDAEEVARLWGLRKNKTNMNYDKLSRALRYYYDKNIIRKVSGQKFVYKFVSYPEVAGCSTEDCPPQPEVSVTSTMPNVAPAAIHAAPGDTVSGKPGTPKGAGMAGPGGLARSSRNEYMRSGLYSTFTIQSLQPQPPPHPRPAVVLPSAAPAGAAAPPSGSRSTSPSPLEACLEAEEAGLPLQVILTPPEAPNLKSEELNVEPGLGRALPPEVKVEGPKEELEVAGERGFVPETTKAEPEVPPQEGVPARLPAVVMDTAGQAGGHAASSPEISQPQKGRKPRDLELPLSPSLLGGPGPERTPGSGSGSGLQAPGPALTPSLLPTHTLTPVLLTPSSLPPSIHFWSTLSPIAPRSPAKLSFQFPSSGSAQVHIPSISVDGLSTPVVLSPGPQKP
In words: custom PBM; custom protein-binding microarray; buffer, salt, pH and temperature not stated; high values mean tight binding. Conditions: dsDNA, one strand shown.
Regarding “TACTGACTAATATATGCGAATGCACATGAATAGACCGTCTTGATTCGCTTGACGCTGCTG”, the binding signal was 8.92 log fluorescence intensity.
Take “CGGAAGTGTCGTAAACGTCGGATATCCGGTTCTTTTGTCTTGATTCGCTTGACGCTGCTG”: the binding signal is 12.5 log fluorescence intensity.
The value for “GGGAAGTGTCGTAAACGTCGGATATCCGGTTCTTCTGTCTTGATTCGCTTGACGCTGCTG” was 12.6 log fluorescence intensity; that for “CGTAAGTGTCGTAAACGTCGGATATCCGGTTCTTCTGTCTTGATTCGCTTGACGCTGCTG” was 12.4 log fluorescence intensity; that for “CGGAAGTGTCGTATACGTCGGATATCCGGTTCTTCTGTCTTGATTCGCTTGACGCTGCTG” was 12.5 log fluorescence intensity.
As for “TGTCGGGTAAGGGAATGTAGATCACGTGAATGAAGAGTCTTGATTCGCTTGACGCTGCTG”, the binding signal was 9.1 log fluorescence intensity.
The value for “GATTAATATCTGCCCTTATTCGCACGTGCCATAACAGTCTTGATTCGCTTGACGCTGCTG” was 8.95 log fluorescence intensity; that for “CGGAAGTGTCGTAAAGGTCGGATATCCGGTTCTTCTGTCTTGATTCGCTTGACGCTGCTG” was 12.4 log fluorescence intensity.
In the case of “CAGCATAGTACTTCTTCCCTGAAGCAATTGATAACCGTCTTGATTCGCTTGACGCTGCTG” it was 8.98 log fluorescence intensity; in that of “CGGAAGTGTCGTAAACGTCGCATATCCGGTTCTTCTGTCTTGATTCGCTTGACGCTGCTG”, 11.6 log fluorescence intensity.
Consider “GGAAAAAGGCCCAGGGTAACACCGGAAGCGGGCTTAGTCTTGATTCGCTTGACGCTGCTG”, for which the binding signal was 10.5 log fluorescence intensity.
In the case of “CGGAAGTGTCGTAAACGTCGGATATCCGGTTCTTATGTCTTGATTCGCTTGACGCTGCTG” it was 12.4 log fluorescence intensity; in that of “CGGAAGTGTCGTAAACGTCGGATATGCGGTTCTTCTGTCTTGATTCGCTTGACGCTGCTG”, 9.16 log fluorescence intensity; in that of “GGAAAAAGGCCCAGGATAACACCGGAAGTGGGCTTAGTCTTGATTCGCTTGACGCTGCTG”, 11.1 log fluorescence intensity.
As for “CACAATTTTTACAGTAATGTAGCACGCGTTACTCCTGTCTTGATTCGCTTGACGCTGCTG”, the binding signal is 9.11 log fluorescence intensity.
Take “CACTATTTTTACAGTAATGTAGCACGCGTAACTCCTGTCTTGATTCGCTTGACGCTGCTG”: the binding signal was 8.94 log fluorescence intensity.
For the sequence “CGGAAGTGTCGTAAACGTCTGATATCCGGTTCTTCTGTCTTGATTCGCTTGACGCTGCTG”, the binding signal was 11.1 log fluorescence intensity.
The value for “TGGAAGTGTCGTAAACGTCGGATATCCGGTTCTTCTGTCTTGATTCGCTTGACGCTGCTG” was 12.5 log fluorescence intensity; that for “CCCAATTTTTACAGTAATGTAGCACGCGTAACTCCTGTCTTGATTCGCTTGACGCTGCTG” was 8.98 log fluorescence intensity; that for “CGGAAGCGTCGTAAACGTCGGATATCCGGTTCTTCTGTCTTGATTCGCTTGACGCTGCTG” was 12.5 log fluorescence intensity.
In the case of “TAAAGGGAAGACGGTTGTGGTAGTTCCGGGTTTTAAGTCTTGATTCGCTTGACGCTGCTG” it was 11.2 log fluorescence intensity; in that of “CACAATTTTTACAGTAATGTAGCACGCGGAACTCCTGTCTTGATTCGCTTGACGCTGCTG”, 8.97 log fluorescence intensity.
In the case of “CGGAAGTGTCGTAAACGTCGGATATCCGGTTGTTCTGTCTTGATTCGCTTGACGCTGCTG” it was 12.5 log fluorescence intensity.
In the case of “TAAAGGGAAGATGGTTGTGGTAGTTCCGGGTATTAAGTCTTGATTCGCTTGACGCTGCTG”, the binding signal is 10.9 log fluorescence intensity.
The value for “CAGCATAGGACTTCTTCCCTGAAGCAATAGATAACCGTCTTGATTCGCTTGACGCTGCTG” was 8.97 log fluorescence intensity; that for “CGGAAGTGTCGGAAACGTCGGATATCCGGTTCTTCTGTCTTGATTCGCTTGACGCTGCTG” was 13.5 log fluorescence intensity.
The value for “CGGTAGTGTCGTAAACGTCGGATATCCGGTTCTTCTGTCTTGATTCGCTTGACGCTGCTG” was 12.5 log fluorescence intensity; that for “TAAAGGGAAGACGGTTGTGGTAGGTCCGGGTATTAAGTCTTGATTCGCTTGACGCTGCTG” was 8.98 log fluorescence intensity.
The value for “CGGAAGTGTCGTAAACGTCGGATATCCGGTTCTTCCGTCTTGATTCGCTTGACGCTGCTG” was 13 log fluorescence intensity.
In the case of “GGAAAAAGGCCCAGGGTAACTCCGGAAGTGGGCTTAGTCTTGATTCGCTTGACGCTGCTG”, the binding signal was 10.4 log fluorescence intensity.
The value for “GGAAAAAGGCCCAGGGAAACACCGGAAGTGGGCTTAGTCTTGATTCGCTTGACGCTGCTG” was 11.4 log fluorescence intensity; that for “CTGCATAGGACTTCTTCCCTGAAGCAATTGATAACCGTCTTGATTCGCTTGACGCTGCTG” was 8.94 log fluorescence intensity; that for “GATTCATTTCTGCCCTTATTCGCACGTGCCATAACAGTCTTGATTCGCTTGACGCTGCTG” was 8.97 log fluorescence intensity.
As to “TCCGGCTATCAGCTCCACCCACTTCAGGCCTTGTAGGTCTTGATTCGCTTGACGCTGCTG”, the binding signal is 9.1 log fluorescence intensity.
The value for “GCTGATGCGGTGCATACCCCACCGGATGTGACCCCGGTCTTGATTCGCTTGACGCTGCTG” was 10.2 log fluorescence intensity; that for “TGTCGGGTAAGGGAATGTAGATCACGTGAATGATAAGTCTTGATTCGCTTGACGCTGCTG” was 9.11 log fluorescence intensity; that for “TCCGGCTACCAGCTCCACCCACTTCAGGCCTTGTCGGTCTTGATTCGCTTGACGCTGCTG” was 9.01 log fluorescence intensity.
The value for “CAGCATAGGACTTCTTCCCTGAAGAAATTGATAACCGTCTTGATTCGCTTGACGCTGCTG” was 8.96 log fluorescence intensity; that for “CACAATTTTTACAGTAATGTAGTACGCGTAACTCCTGTCTTGATTCGCTTGACGCTGCTG” was 9.01 log fluorescence intensity.
The value for “TAAGGGGAAGACGGTTGTGGTAGTTCCGGGTATTAAGTCTTGATTCGCTTGACGCTGCTG” was 11.3 log fluorescence intensity; that for “CGGAAGTGTCGTAAACGTCGGATATCCGGTTCTTGTGTCTTGATTCGCTTGACGCTGCTG” was 12.6 log fluorescence intensity.
Consider “CGGAAGTGTCGTAAACGTCGGATATCCGGTTCATCTGTCTTGATTCGCTTGACGCTGCTG”, for which the binding signal was 12.6 log fluorescence intensity.
For “CGGAAGTGTAGTAAACGTCGGATATCCGGTTCTTCTGTCTTGATTCGCTTGACGCTGCTG”, the binding signal was 12.1 log fluorescence intensity.
